# CaV13 ICDI inh = Primary screen for inhibitors of IQ motif and Ca2+-dependent inactivation inhibitor domain binding in CACNA1D, Förster resonance energy transfer in living cells, … | HEK cells, CFP/YFP FRET ICDI-IQ, plate reader, 10 min; percent FRET-ratio fall versus neutral wells | inhibition, % at 12.3 µM | 340,000 compounds, 0.098% hits;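 active means mean replicate inhibition of at least 30% and at least 1% of replicates passing that level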;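 further: 0% = median of the neutral control wells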
# ABCB6 inh 2 = human ABCB6 transporter inhibition. 360,000 compounds, 0.19% hits. Q9NP58. fluorescence ratio to DMSO, % at 10 µM. K562-ABCB6 porphyrin accumulation, flow cytometry, 1 h; active compounds read low;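 active means fluorescence ratio to DMSO below 75%, the collection mean minus 3 SD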;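 further: signal is porphyrin accumulated inside mitochondria; 100% equals median channel fluorescence of DMSO control wells; lower ratio means ABCB6 inhibition with less porphyrin fluorescence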
# VLA-4 inh = inhibition in a human VLA-4 binding assay; inhibition, % (about 7 µM as worked out from the volumes in the protocol); P13612; VLA-4 expressing cells, ligand binding flow cytometry; AID 2557; 330,000 compounds, 0.2% hits; in the data active means inhibition above about 50%
# Granule exo inh = blocks lytic granule exocytosis; TALL-104 LAMP-1 surface exposure, flow cytometry; cells stimulated with thapsigargin and PMA; 360,000 compounds, 0.66% hits; AID 651702; inhibition, % at 10 µM;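 active means inhibition above about 55%, limit read from the data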
# * = called active by the depositor; . = not tested or not shown; + = active, no number; ! = not active in a repeat. This is a sample that favours compounds with a hit; in the whole collection about 1.1% have one here.
SMILES,CaV13 ICDI inh,ABCB6 inh 2,VLA-4 inh,Granule exo inh
CN(CC(=O)Oc1ccc(-c2nnco2)cc1)S(=O)(=O)c1ccc(F)cc1,-6,97,-8,1
CCOc1cc(/C=C2\CN(CC)C/C(=C\c3ccc(O)c(OCC)c3)C2=O)ccc1O,-2,100,3,57*
CCCN1C(=O)c2[nH]nc(-c3ccccc3)c2C1c1ccc(F)cc1 (stereo not given),-4,.,.,.
CC(C)(C)c1csc(N/N=C/c2ccc(O)cc2)n1,64*,97,5,-17
COc1cc2c(cc1OC)C(c1cccc(OC)c1OC)CC(=O)N2 (stereo not given),-6,87,12,1
COc1ccc(CCN2CC(=O)N3CCc4ccc(N5CCOCC5)cc4C3CC2=O)cc1OC (stereo not given),-3,.,.,.
COc1ccc(CCNC(=O)CC(C)(C)CC2=NS(=O)(=O)c3ccccc3N2)cc1OC,-7,90,3,1
O=C(Nc1ccc(Cl)cc1)OC[C@@H]1CSCCS(=O)(=O)N1,-5,.,.,.
FC(F)(F)c1cc(CO[C@@H]2CCCN[C@@H]2c2ccccc2)cc(C(F)(F)F)c1,-5,98,3,22
COCC(=O)NCC1CCN(C(=O)C(=O)c2cccs2)CC1,-8,.,.,.
CC(=O)c1cn(CC(=O)Nc2c(C)cccc2C)c2ccccc12,-5,95,5,-1
CC(C)C[C@@H](CN1CCCC1CN1C(=S)NC[C@@H]1Cc1ccc(O)cc1)N1C[C@H](Cc2ccc(O)cc2)N(CC2CCCCCC2)C1=S (stereo not given in full),-7,95,.,56*
O=c1[nH]c(=S)[nH]c2nc(-c3ccccc3)cnc12,-4,98,-18,-2
CCC(C)Sc1cccc(-c2nc3cc(C)ccn3c2NC2CCCCC2)c1 (stereo not given),-5,107,-3,57*!
CC1CCc2c(sc(Nc3nc4c(F)cccc4s3)c2C(N)=O)C1 (stereo not given),2,92,-17,85*
CN(C)c1ccc(C(C(=O)NCC2CCCO2)N(Cc2ccco2)C(=O)c2snc(C(N)=O)c2N)cc1 (stereo not given),-3,94,-1,-7
Cc1cc2c(ncn2Cc2ccccc2)c([N+](=O)[O-])c1C,-6,96,-7,-2
CCOC(=O)C1(CCOC)CCN(Cc2cccc(OCc3ccccc3)c2)CC1,-5,106,-1,-4
CN(C)CCCNS(=O)(=O)c1ccc(NC2CCCCCC2)c([N+](=O)[O-])c1,-2,89,41,60*
COc1cc(/C=C(\C#N)C(=O)NC(C)C)cc(Cl)c1O,48*,88,11,1
CCCCCCCCOC(=O)c1c(CSC(=N)N)n(C)c2cc(Br)c(OC(C)=O)cc12,-5,101,-2,72*
Cc1ccc(S(=O)(=O)N2CC(CBr)=CCC2c2ccccc2)cc1 (stereo not given),-11,.,.,.
Cc1cc(N/N=C/c2ccc(O)cc2)c2cccc(C)c2n1,-6,98,13,31
O=C1c2cccc3cccc(c23)C(=O)C1(O)O,-4,98,-5,71*
O=C(COC(=O)C1CCC1)Nc1ccccc1Sc1ccccc1,-5,94,26,2
SMILES,CaV13 ICDI inh,ABCB6 inh 2,VLA-4 inh,Granule exo inh
Fc1ccccc1-c1ccc(/C=N/Nc2nc3ccccc3[nH]2)o1,54*,123,16,70*
COC(=O)c1cc2c(c3c4cc(F)ccc4n(S(=O)(=O)c4ccc(C)cc4)c13)C(=O)N(c1ccc(OC)cc1)C2,-7,.,.,.
C=CCn1c(SCC(=O)Nc2nccs2)nnc1-c1cc2cccc(OC)c2o1,-3,72*,8,2
COc1cccc(-c2ncn(CCc3ccccc3OC)c2CC(C)C)c1,-11,.,.,.
CCN1CCN(c2ccc(S(=O)(=O)N3CCCCC3)cc2NC(=O)/C=C/c2cc(OC)ccc2OC)CC1,-2,101,1,60*
CCN=C1NC(CCc2ccccc2)C(C(=O)OC)=C(C)N1Cc1ccc(C(F)(F)F)cc1 (stereo not given),-4,.,.,.
Cc1ccc2c(c1)C(=C(C#N)C#N)C(=O)N2CCN1CCCCC1,-5,99,-5,56*
O=C(CCCN1CCOCC1)c1ccc2c(c1)OCCO2,.,103,8,-3

# Bioassay records deposited in PubChem BioAssay by several laboratories.
